From PubChem BioAssay
Only some compounds are listed: those with a hit (about 11% of all), similar ones and a draw of the others.
Pf growth 48h: P. falciparum growth inhibition at 48 hours (one generation); P. falciparum luciferase growth in erythrocytes, 48 h; Potency, µM (titrated, usually from 28.7 µM), for the others: at the highest dose activity change, negative = inhibition, hits mostly inhibitors; 310,000 compounds, 5.9% hits; also: % is scaled to controls: 0 for no effect and ±100 for the full control effect
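Read-out is firefly luciferase luminescence from an integrated reporter in P. falciparum, so falling signal marks reduced parasite growth. Infected erythrocytes were at 2% hematocrit and 0.1% parasitemia (final) in Albumax-supplemented RPMI 1640.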
Pf growth 96h: P. falciparum growth inhibition at 96 hour, primary screen for plastid delayed-death inhibitors | P. falciparum luciferase reporter growth, 96 h | Potency, µM (series often up to 28.7 µM), for the others: top-dose activity change, negative = inhibition, most hits filed as inhibitors | 320,000 compounds, 6.9% hits | AID 504834; also: % is scaled to controls: 0 for no effect and ±100 for the full control effect
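Parasite growth measured via integrated firefly luciferase reporter in P. falciparum. Infected erythrocytes at 2% hematocrit, 0.05% parasitemia final were treated 96 hours at 37 C under 5% CO2, and luminescence was read.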
Sm TGR inh: S. mansoni TGR enzyme inhibition; 360,000 compounds, 3% hits; Q962Y6; purified TGR, DTNB reduction, TNB absorbance 405 nm; AID 485364; Potency, µM (top dose mostly 114 µM), without a hit: at the top dose activity change, negative = inhibition, most hits filed as inhibitors; also: % is scaled to controls: 0 for no effect and ±100 for the full control effect; nearly all actives have a fitted effect of over 60% in size
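Kinetic colorimetric format: TGR-catalysed, NADPH-driven DTNB reduction monitored via TNB absorbance. Enzyme dispensed at 20 nM; compound exposure 15 min at room temperature before reaction start.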
AMA1-RON2 inh: inhibitors of Plasmodium falciparum AMA1-RON2 interaction; AlphaScreen AMA1-biotinylated RON2 peptide binding; Potency, µM (doses to about 58.2 µM), without a hit: at the top dose activity change, negative = inhibition, usual class: inhibitors; 360,000 compounds, 0.2% hits;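 also: 0% = vehicle wells and -100% = peptide control; nearly all actives have a fitted effect of over 45% in size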
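AMA1 (3D7) with his tag at 25 nM final met compounds first, then biotinylated RON2 peptide at 25 nM; detection used donor plus acceptor beads, 10 µg/mL apiece, read by AlphaScreen after 30 min at room temperature.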
NS1 inh: blocks influenza NS1 protein function. Potency, µM (top dose mostly 46.1 µM), inactives show at the highest dose activity, positive = more growth. 270,000 compounds, 0.4% hits; calls by dose curve; also: actives are rising curves; nearly all actives have a fitted effect of over 50% in size
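OD600 was taken as the measure of yeast growth restored by compound in an NS1-expressing S. cerevisiae strain. Cells had been washed out of glucose medium and diluted 1:100 into galactose -URA medium, pH 6.0.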
Active calls of the source: *; [ ] = dose if it differs, or a comment. Unless noted, calls follow the shape of the dose curve; as a rule, active = well fitted curve in the direction sought with a large enough effect; inconclusive = small, poorly fitted or top-dose-only effect, or another doubt; inactive = no such curve, though single readings can be large; an effect the other way counts as inactive or inconclusive. Potency is read from the fitted curve at half-maximal effect.

Results for COc1ccccc1C(=O)NCCC(=O)N(Cc1ccco1)Cc1cccs1 ?
Pf growth 48h: inconclusive; Pf growth 96h: inconclusive; Sm TGR inh: inconclusive; AMA1-RON2 inh: -16%; NS1 inh: -12%

Results for CCn1cc(C(=O)NCCc2ccccc2)c(=O)c2cc(S(=O)(=O)N(C)C)ccc21 ?
Pf growth 48h: inconclusive; Pf growth 96h: 13µM*; Sm TGR inh: 17%; AMA1-RON2 inh: -9%; NS1 inh: 2%

How did COc1ccc(Cn2c(CNC(=O)c3ccc(N(C)C)cc3)nc3cccnc32)cc1 do in these assays?
Sm TGR inh: 1%

How did C/C=C(/C)C(=O)OC1c2c(ccc3ccc(=O)oc23)OC(C)(C)C1OC(=O)/C(C)=C\C (centres undefined) do in these assays?
Pf growth 48h: inconclusive; Pf growth 96h: 1.5µM*; Sm TGR inh: -27%; AMA1-RON2 inh: 0%; NS1 inh: 2%

How did Cc1ccc(NS(=O)(=O)c2cccc(C(=O)N3CCN(C(=O)c4ccco4)CC3)c2)cc1 do in these assays?
Pf growth 48h: inconclusive; Pf growth 96h: inconclusive; Sm TGR inh: -22%; AMA1-RON2 inh: 15%

How did Cc1ccc(-c2[nH]c(-c3ccc(C(=O)O)cc3)nc2-c2ccccc2)cc1 do in these assays?
Pf growth 48h: -32%; Pf growth 96h: 10µM*; Sm TGR inh: -7%; AMA1-RON2 inh: 2%; NS1 inh: 9%

How did COCCCN1C(=O)C2C(C(=O)Nc3cccc(Cl)c3)C3C=CC2(O3)C1C(=O)NC1CCCCC1 (centres undefined) do in these assays?
Pf growth 48h: -19%; Pf growth 96h: 33%; Sm TGR inh: 4%; AMA1-RON2 inh: 21%; NS1 inh: 2%

Results for COCCn1ccc2c(OCC(=O)Nc3cccc(OC)c3)cccc2c1=O ?
Sm TGR inh: -1%

How did CCN1CCc2c(OCC(=O)N3N=C(c4cccs4)CC3c3ccc(F)cc3)cccc2C1=O (centres undefined) do in these assays?
Pf growth 48h: 9.3µM*; Pf growth 96h: inconclusive; Sm TGR inh: 2%; AMA1-RON2 inh: -12%[11.6 µM]; NS1 inh: 2%

Results for COC(=O)c1cc(NC(C)=O)ccc1N1CCOCC1 ?
Pf growth 48h: 24%; Pf growth 96h: 439%; AMA1-RON2 inh: -3%; NS1 inh: 4%

Results for Cc1noc(C)c1S(=O)(=O)N1CCCC(C(=O)NCc2ccccc2Cl)C1 (centres undefined) ?
Pf growth 48h: 1%; Pf growth 96h: 5.9µM*; Sm TGR inh: 3%; AMA1-RON2 inh: -6%; NS1 inh: 0%

Results for COC(=O)c1ccsc1NC(=O)c1cccc(OC)c1 ?
Pf growth 48h: 1%; Pf growth 96h: 9%; Sm TGR inh: -17%; AMA1-RON2 inh: 32%; NS1 inh: -7%

Results for COc1ccc(C(=O)NC(=S)N2CCCC2)cc1 ?
Pf growth 48h: 25%; Pf growth 96h: 13µM*; Sm TGR inh: -7%; AMA1-RON2 inh: 92%; NS1 inh: 1%

Results for CCOC(=O)c1cc(-c2ccccc2)n(CCCC(=O)Nc2cc(C)ccc2OC)c1C ?
Sm TGR inh: 19%

How did COc1cccc(C#Cc2ccc3c(c2)O[C@H](CN(C)C)[C@@H](C)CN([C@@H](C)CO)S3(=O)=O)c1 do in these assays?
AMA1-RON2 inh: -26%

What do the screens show for `CC(C(=O)NC1C(=O)N2C(C(=O)O)=C(CSc3nnnn3C)CSC12)n1cc(Br)cn1` (centres undefined)?
Pf growth 48h: 45%; Pf growth 96h: 46%; Sm TGR inh: 0.56µM*; AMA1-RON2 inh: 54%

What do the screens show for `COc1cc2c(cc1OC)CN(c1nc(-c3cccnc3)nc3ccccc13)CC2`?
Pf growth 48h: inconclusive; Pf growth 96h: 12µM*; Sm TGR inh: inconclusive; AMA1-RON2 inh: inconclusive; NS1 inh: 4%

What do the screens show for `O=S(=O)(NCc1csc(-c2cccnc2)n1)c1cccs1`?
Pf growth 48h: 2%; Pf growth 96h: inconclusive; Sm TGR inh: -12%; AMA1-RON2 inh: 1%; NS1 inh: -49%

Results for COc1cc(CN2CCCC(N3CCN(c4ccccc4C)CC3)C2)ccc1O (centres undefined) ?
Pf growth 48h: 8.3µM*; Pf growth 96h: 55%; Sm TGR inh: inconclusive; AMA1-RON2 inh: -14%; NS1 inh: 20%

How did Cc1cc(C)c(C)c(S(=O)(=O)N2CCC(C(=O)N3CCCC3)CC2)c1C do in these assays?
Pf growth 48h: 12µM*; Pf growth 96h: 12µM*; Sm TGR inh: 1%; AMA1-RON2 inh: -2%

Results for CC[C@]12C(=O)N(C)C[C@H]([C@@H]3C(=O)N(C)C(=O)[C@@H]31)N2C(=O)c1ccc(C)cc1 ?
AMA1-RON2 inh: 8%

Results for Cc1cc2oc(C(=O)N(Cc3ccco3)C3CCS(=O)(=O)C3)cc(=O)c2cc1Cl (centres undefined) ?
Pf growth 48h: -12%; Pf growth 96h: -16%; Sm TGR inh: 50µM*; AMA1-RON2 inh: 4%; NS1 inh: -8%

How did CCNc1nc(C)nc2c1oc1ccccc12 do in these assays?
Pf growth 48h: 24%; Pf growth 96h: 0.66µM*; Sm TGR inh: -28%; AMA1-RON2 inh: -6%; NS1 inh: -34%

What do the screens show for `Cc1ccc2c(c1)N(C(=O)CCC(=O)Nc1ccccc1Cl)CC(C)O2` (centres undefined)?
Pf growth 48h: inconclusive; Pf growth 96h: inconclusive; Sm TGR inh: 9%; AMA1-RON2 inh: -5%; NS1 inh: -7%

Results for N#CCCSC(=S)C1CCCC1=N (centres undefined) ?
AMA1-RON2 inh: 90%

How did Cc1ccc(Cl)cc1N1CCN(C(=O)c2ccc(CN3CCOCC3)cc2)CC1 do in these assays?
Pf growth 48h: inconclusive; Pf growth 96h: -20%; Sm TGR inh: -17%; AMA1-RON2 inh: -7%; NS1 inh: -53%

What do the screens show for `CCOC(=O)C(C)Oc1ccc(=O)n(-c2ccccc2)n1` (centres undefined)?
Pf growth 48h: -2%; Pf growth 96h: 1.9µM*; Sm TGR inh: -2%; AMA1-RON2 inh: 5%; NS1 inh: 1%

How did CCCNC(=O)CS(=O)Cc1nc(-c2ccccc2C)oc1C (centres undefined) do in these assays?
Pf growth 96h: -23%; Sm TGR inh: 50µM*; AMA1-RON2 inh: 0%; NS1 inh: -1%

How did O=C(c1ccc(Cl)cc1)N1CCN(C(=O)C2CCCCC2)CC1 do in these assays?
Pf growth 48h: 8%; Pf growth 96h: 5.9µM*; Sm TGR inh: -23%; AMA1-RON2 inh: -7%; NS1 inh: 9%

How did COc1ccc(-n2c(C)cc(/C=C(\C#N)C(=O)NCc3ccco3)c2C)cc1 do in these assays?
Pf growth 48h: 4.7µM*; Pf growth 96h: inconclusive; Sm TGR inh: -7%; AMA1-RON2 inh: -12%; NS1 inh: 6%

Results for CCOc1ccccc1NC(=O)[C@@H](NC(=O)c1cccc(S(=O)(=O)N2CCOCC2)c1)C(C)C ?
Pf growth 48h: 13µM*; Pf growth 96h: inconclusive; Sm TGR inh: 6%; AMA1-RON2 inh: 12%; NS1 inh: 6%
